Rows were chosen to be rich in hits. Some 4.3% of all compounds tested hit in one or more screens of this group.
HSF-1 act: increases HSF-1 driven luciferase reporter signal | NIH3T3-HGL HSF-1 luciferase reporter, MG132, 8 h; 100% = twice DMSO control signal | activation, % at 9 µM | hit rate 1.7% among 300,000;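 active = mean replicate activation of at least 50% with a set share of replicates each reaching 50%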;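 also: 0% = median of the neutral control wells and 100% = twice that signal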
SMARCA2 act: SMARCA2 function activation, primary screen | MG213 cells, MMTV-luciferase reporter, dexamethasone, overnight | activation, % at 9.1 µM | hit rate 1% among 370,000; in the data active = activation above about 7.8%;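 also: 0% = vehicle wells and 100% = reference activator wells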
MITF TRPM1 HTS: increases MITF-driven TRPM1 promoter luciferase signal; activation, % at 12.5 µM; hit rate 0.75% among 300,000; SK-MEL-5 TRPM1-promoter luciferase, 24 h; % of positive control, neutral wells = 0;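 active = mean activation of at least 80% with every replicate also reaching 80%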;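 also: 0% = neutral control wells and 100% = parthenolide positive control wells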
esBAF inh: blocks esBAF chromatin remodeling in mouse ES cells. Bmi1-luciferase knock-in reporter, 24 h; 100% = twice the neutral-well signal. AID 602393. hit rate 2% among 350,000. reporter increase, % at 12.5 µM; in the data active = activation above about 40%;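 also: 0% = median of the plate's neutral control wells and 100% = double that signal; a rise in the Bmi1 reporter signal indicates esBAF inhibition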
Wnt bcat act: activators of Wnt/beta-catenin signaling; hit rate 1.2% among 300,000; Wnt/beta-catenin reporter cell assay, activator, plate reader; activation, % at 9.35 µM; in the data active = activation above about 30%, passing the limit was not always enough;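 also: 0% = neutral control wells and 100% = positive control wells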
HSF1 inhib: HSF1 inhibition | NIH3T3-HGL HSE-luciferase, MG132-induced, luminescence 8 h; active compounds read low | hit rate 0.77% among 300,000 | AID 2098 | activity change, negative = inhibition, % at 7.5 µM (by protocol);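 active = more than half of replicate wells show activity change below -50%, luminescence cut by over half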;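 also: luciferase reports HSF-1 transcriptional activity via heat shock element; 0% = median of DMSO wells and -100% = zero luminescence signal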
Active calls of the source: *; ? = inconclusive; . = no result shown.

SMILES	HSF-1 act	SMARCA2 act	MITF TRPM1 HTS	esBAF inh	Wnt bcat act	HSF1 inhib
C[C@H]1CN([C@@H](C)CO)C(=O)c2cc(NC(=O)CCCN(C)C)ccc2O[C@@H]1CN(C)Cc1ccc(Oc2ccccc2)cc1	.	.	.	1.3	.	.
O=C(Cc1ccccc1)c1ccc2c(c1)OCCO2	25.9	4.6	74.9	31.3	7.3	26.3
C/C(=N/NC(=O)c1ccncc1)c1ccc(NC(=O)c2ccc(Cl)cc2Cl)cc1	42.6	4.1	87.6*	.	23.8	16.8
CC(Cc1ccccc1)C(=O)Nc1ccccc1 (stereo not given)	-71.4	1.8	6.7	9.6	2.3	-64.7*
O=C(CNC(=O)c1cccs1)N/N=C/c1ccccc1[N+](=O)[O-]	7.3	0.1	75.3	59.9*	8.9	-3.2
CCC(=O)N(Cc1ccco1)Cc1cc2cccc(C)c2n2nnnc12	-0.9	-2.3	-1.5	.	46.2*	-10.1
C[C@@H]1CN([C@@H](C)CO)S(=O)(=O)c2ccc(C#Cc3ccc(F)cc3)cc2O[C@@H]1CN(C)S(=O)(=O)c1ccc(F)cc1	.	.	.	-7.8	.	.
N/C(=N\OC(=O)c1ccccc1F)c1cccc([N+](=O)[O-])c1	42.9	5.8	.	?	12.7	22.4
Cc1ccc(NC(=O)Nc2cccs2)cc1	28.6	3.0	60.4	35.9	.	17.1
CCOc1cccc(OCCOc2ccccc2[N+](=O)[O-])c1	36.1	5.1	?	80.3*	.	11.8
CC(=O)c1ccc(-c2nnc(CCC(=O)N3CCCC(C(=O)CC(C)C)C3)o2)s1 (stereo not given)	37.6	3.8	72.9	83.5*	-1.2	13.7
CN(C)c1ccc(N/C=C/C(=O)c2ccco2)cc1	9.8	2.4	20.8	1.5	42.9*	1.1
Cc1ccc(C(=O)CCC(=O)O)cc1	-13.0	.	.	.	.	-1.8
CCc1ccc(N2CC(C(=O)N/N=C/c3ccccc3OC)CC2=O)cc1 (stereo not given)	-7.1	-3.6	-4.7	2.7	4.4	-1.0
Cc1ccc(C2NNC(=O)C2NC(=O)c2ccccc2)cc1 (stereo not given)	64.8*	5.2	33.7	50.6*	.	35.3
Cc1ccc(OC(C)C(=O)Nc2ccccc2C(=O)N2CCOCC2)cc1 (stereo not given)	-5.5	-2.3	10.3	-2.7	-0.1	-2.9
CCc1cc2c(=O)c(-c3nc4ccccc4[nH]3)coc2cc1OC(=O)N1CCOCC1	15.4	0.6	16.8	68.2*	13.0	-2.5
O=C(C[C@@H]1CC[C@@H](NC(=O)C2CC2)[C@@H](CO)O1)NCC1CC1	.	.	.	0.9	.	.
COc1ccc(-c2cc(C(=O)NC3CCCCC3)no2)cc1OC	-3.8	4.4	7.5	0.9	-3.8	-9.2
Oc1ccc(-c2csc(Nc3ccc4c(c3)OCO4)n2)c(O)c1	.	6.3	54.1	-2.9	45.9*	.
COc1ccc(NC(=O)N(C)C[C@H]2Oc3c(NC(=O)c4cc(C)nn4C)cccc3C(=O)N([C@H](C)CO)C[C@@H]2C)cc1	.	.	.	3.7	.	.
Cc1cc(-c2csc(N)n2)c(C)n1C	-12.2	-0.6	-6.9	-8.8	.	-5.0
Cc1[nH]n(-c2ccccc2)c(=O)c1/C=N/N(c1ccccc1)c1ccccc1	6.6	-3.0	-5.2	.	-9.5	-1.0
COc1ccc(-c2nnc(SCC(=O)c3ccc(C)o3)o2)cc1	17.2	-1.7	-13.7	1.1	1.3	21.9
CC(O)C(NS(=O)(=O)c1ccc(Cl)cc1)C(=O)OCC(=O)Nc1cccnc1Cl (stereo not given)	-1.4	-1.6	1.2	.	-0.5	-4.2
CCCNC(=O)N(C)C[C@H]1Oc2cc(-c3ccccc3F)ccc2S(=O)(=O)N([C@@H](C)CO)C[C@@H]1C	.	.	.	0.0	.	.
COc1ccc(NC(=O)Cc2ccccc2)cn1	1.2	1.7	-9.8	9.5	1.6	2.0
CCn1c(C(=O)N2CCc3ccccc3C2)cc2oc3ccccc3c21	27.5	-2.9	.	-1.8	-3.0	5.9
CC(C)(C)c1cc(C(=O)NCc2cc(F)cc3c2OCOC3)n(Cc2ccccc2)n1	56.2*	0.8	.	50.1*	0.2	41.7
Brc1ccc2oc(-c3ccn[nH]3)cc2c1	57.1*	2.9	.	.	?	30.2
